High-throughput results as filed in PubChem.
The sample as a whole holds a higher share of hits than the screen did.
ST2 inh – IL1RL1 inhibition; AlphaLISA ST2-Fc/biotin-IL-33 interaction, 1 h; 78,000 tested, 2.3% active; inhibition, % for hits at 17 µM; Q01638; in the data active = inhibition above about 30%
Target sequence (Q01638 whole entry, looked up): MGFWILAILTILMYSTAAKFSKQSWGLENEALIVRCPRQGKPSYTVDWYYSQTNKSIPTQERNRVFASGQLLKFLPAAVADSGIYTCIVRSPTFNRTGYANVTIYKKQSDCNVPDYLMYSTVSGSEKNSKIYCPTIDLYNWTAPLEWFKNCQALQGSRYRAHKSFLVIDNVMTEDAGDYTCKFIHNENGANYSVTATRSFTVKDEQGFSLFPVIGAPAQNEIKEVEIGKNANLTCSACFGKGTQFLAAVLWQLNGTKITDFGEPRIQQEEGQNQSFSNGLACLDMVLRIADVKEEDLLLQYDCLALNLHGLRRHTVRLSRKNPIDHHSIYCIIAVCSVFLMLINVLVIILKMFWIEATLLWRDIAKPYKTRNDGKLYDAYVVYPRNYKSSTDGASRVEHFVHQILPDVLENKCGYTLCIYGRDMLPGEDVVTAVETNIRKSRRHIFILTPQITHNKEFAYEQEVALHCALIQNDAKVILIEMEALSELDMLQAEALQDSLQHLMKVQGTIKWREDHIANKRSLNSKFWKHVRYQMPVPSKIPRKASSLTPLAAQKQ
Active calls of the source: *.

Results for CC(C)CC(O)C1CCN(C2CCC3(CCNCC3)CC2)CC1 (centres undefined) ?
ST2 inh: inactive

Results for O=C1CCCC2=C1C(c1cccc(OCc3ccc(C(=O)O)cc3)c1)C1=C(CCCC1=O)O2 ?
ST2 inh: inactive

What do the screens show for `C=CCN1C(=O)/C(=c2/sc3nc4ccccc4n3c2=O)c2ccccc21`?
ST2 inh: 31%*

What do the screens show for `O=[N+]([O-])c1ccc(S(=O)(=O)NCc2ccco2)cc1`?
ST2 inh: inactive

Results for COc1ccc(OCc2nc(C(=O)NCc3cn4ccc(C)cc4n3)co2)cc1 ?
ST2 inh: inactive

Results for CCC(C)(C)c1nnc(NC(=O)NCc2ccc(F)cc2F)s1 ?
ST2 inh: inactive

Results for O=[N+]([O-])c1cccc(-c2ncnn2-c2ccc(Br)cc2F)c1 ?
ST2 inh: inactive

Results for CC1=NN(c2ccccc2)C(=O)/C1=C/c1cccc(C(=O)O)c1 ?
ST2 inh: inactive

How did C/C=C/CN1CCC=C(CNC(=O)c2ccccc2NC(C)=O)C1 do in these assays?
ST2 inh: inactive

What do the screens show for `O=C1NC(=Nc2ccccc2)SC1Cc1cccc([N+](=O)[O-])c1` (centres undefined)?
ST2 inh: inactive

How did O=S(=O)(c1cccc2nsnc12)N1CCN(C23CC4CC(CC(C4)C2)C3)CC1 do in these assays?
ST2 inh: inactive

Results for O=[N+]([O-])c1cc(Cc2ccccc2)ccc1O ?
ST2 inh: 36%*

What do the screens show for `COc1ccc(CN2CC(OC)CN(C(=O)c3ccc(N(C)C)cc3)CC2=O)cc1` (centres undefined)?
ST2 inh: inactive

Results for O=[N+]([O-])c1cccc(N=Cc2ccc(Br)c([N+](=O)[O-])c2)c1 ?
ST2 inh: inactive

Results for Cc1cccc(C)c1NS(=O)(=O)c1cccc2nsnc12 ?
ST2 inh: inactive

How did Fc1ccc(C2CCCN2Cc2nc(COc3ccccc3)no2)cc1 (centres undefined) do in these assays?
ST2 inh: inactive

How did COCc1cc(CC2(NCc3cc4ccccc4o3)COC2)no1 do in these assays?
ST2 inh: inactive

How did Cc1ccc(-c2csc(/C(C#N)=C/c3ccccc3[N+](=O)[O-])n2)c(C)c1 do in these assays?
ST2 inh: 57%*

What do the screens show for `Cc1cc(NC(=O)CN2C(=O)S/C(=C\c3ccccc3)C2=O)no1`?
ST2 inh: inactive

How did COc1ccc(C(=O)N2CCN(c3ccc([N+](=O)[O-])cc3)CC2)cc1OC do in these assays?
ST2 inh: inactive

Results for COCC1CCCCN1C(=O)c1coc(COc2ccccc2)n1 (centres undefined) ?
ST2 inh: inactive

Results for CCCCN(CC)CCNC(=O)c1cc2cc3ccc(Cl)cc3nc2o1 ?
ST2 inh: inactive

What do the screens show for `CCCCNC(=O)C1CCCN(S(=O)(=O)c2cnc[nH]2)C1` (centres undefined)?
ST2 inh: inactive

What do the screens show for `Cc1ccc(C23C[C@@H]4C[C@@H](CC(Cl)(C4)C2)C3)cc1N`?
ST2 inh: inactive

What do the screens show for `O=C(NC1CC(=O)N(c2ccccc2)C1)c1ccc2c(c1)OCO2` (centres undefined)?
ST2 inh: inactive

Results for CC1=CC(C)(C)Nc2ccc(OC(=O)COc3ccc(Cl)cc3)cc21 ?
ST2 inh: inactive

How did Cc1ncsc1C(=O)N1CCCC(CCc2ccccc2C(F)(F)F)C1 (centres undefined) do in these assays?
ST2 inh: inactive

How did COc1ccc([N+](=O)[O-])cc1-n1cccc1 do in these assays?
ST2 inh: 39%*

How did Cc1cc(NC(=O)c2cnc(N3CCN(c4ccccn4)CC3)c3ccccc23)no1 do in these assays?
ST2 inh: inactive

Results for O=C(c1cccnn1)N1CCCC(CCc2ccccc2C(F)(F)F)C1 (centres undefined) ?
ST2 inh: inactive

Results for O=C1c2ccc(Oc3ccc4c(c3)C(=O)N(c3nccs3)C4=O)cc2C(=O)N1c1nccs1 ?
ST2 inh: inactive

Results for Fc1ccccc1CN1CCOC(Cc2ccccc2)C1 (centres undefined) ?
ST2 inh: inactive

What do the screens show for `CC1=C(C#N)c2nc(N)c(C#N)c(C)c2/C1=C\c1cccc([N+](=O)[O-])c1`?
ST2 inh: inactive

How did O=C(CSc1ccc2nnc(-c3cccnc3)n2n1)N1CCCC(c2ccccc2)CC1 (centres undefined) do in these assays?
ST2 inh: 36%*

What do the screens show for `Cc1ccc(N2C(=O)C3CCCCC3C2=O)cc1C` (centres undefined)?
ST2 inh: inactive

What do the screens show for `O=C(CCN1C(=O)c2ccccc2C1=O)N1CCCCCC1`?
ST2 inh: inactive

How did c1ccc(OCc2noc(CN3CCCCC3c3cccnc3)n2)cc1 (centres undefined) do in these assays?
ST2 inh: inactive

How did CCCN(CCC)CCCNC(=O)c1cc2cc3ccc(Cl)cc3nc2o1 do in these assays?
ST2 inh: inactive

Results for O=c1c2ccccc2c(-c2cccs2)nn1CCc1ccccc1 ?
ST2 inh: 35%*

Results for O=[N+]([O-])c1ccccc1Oc1ccccc1 ?
ST2 inh: 30%*

How did COc1cccc(/C=c2\sc3nnc(-c4ccc(C)cc4)n3c2=O)c1 do in these assays?
ST2 inh: inactive

What do the screens show for `COc1cc(/C=C2\C(=O)Nc3ccc(Br)cc32)cc(Br)c1O`?
ST2 inh: inactive

Results for Cc1ccc(C)c(NS(=O)(=O)c2cccc3c2C(=O)c2ccccc2C3=O)c1 ?
ST2 inh: 54%*

How did CCOc1ccccc1CN1CCN(Cc2ccccn2)CC1CCO (centres undefined) do in these assays?
ST2 inh: inactive

How did CC(C)Cc1ccc(S(=O)(=O)NC2CCCCC2)cc1 do in these assays?
ST2 inh: inactive

What do the screens show for `Oc1oc(-c2ccc(Cl)cc2)nc1C=Nc1cccc(F)c1`?
ST2 inh: 31%*

How did CC(=O)c1ccccc1-c1ccc2ccccc2n1 do in these assays?
ST2 inh: inactive

What do the screens show for `Cc1cc(C(=O)N(CC2CCN(Cc3ccccc3F)CC2)CC2CCCO2)n(C)n1` (centres undefined)?
ST2 inh: inactive

How did O=S(=O)(N=C(Nc1cccc(O)c1)c1ccccc1)c1ccc(Cl)cc1 do in these assays?
ST2 inh: inactive

How did COC(=O)[C@@H]1Cc2ncn(C)c2CN1S(=O)(=O)c1ccc(C#N)cc1 do in these assays?
ST2 inh: inactive

What do the screens show for `COc1ccc(Br)cc1/C=C1\C(=O)N(c2cccc(Cl)c2)N=C1C`?
ST2 inh: inactive

How did CC(=O)Nc1ccccc1NC(=O)CCC1CCCCC1 do in these assays?
ST2 inh: inactive

How did COc1ccc(Cl)cc1C(=O)Nc1ccc(Nc2nc(C)cc(N(C)C)n2)cc1 do in these assays?
ST2 inh: 33%*

Results for CCC(C)N(Cc1ccncc1)C(=O)c1cccc(-c2noc(C)n2)c1 (centres undefined) ?
ST2 inh: inactive

What do the screens show for `COCCCNC(=O)CN1C(=O)/C(=C\c2ccc(C(F)(F)F)cc2)Sc2ccccc21`?
ST2 inh: inactive

Results for Cc1ccc(S(=O)(=O)N2CCCC2)cc1 ?
ST2 inh: inactive

What do the screens show for `O=C(Nc1ccc(Nc2ccccc2)cc1)c1ccc(Cl)cc1[N+](=O)[O-]`?
ST2 inh: 43%*

What do the screens show for `O=C(CNC(=O)c1cccs1)NCCC1=CCCCC1`?
ST2 inh: inactive

What do the screens show for `CCNC(=O)O[C@@H]1CO[C@H]2[C@@H]1OC[C@@H]2NC(=O)Nc1ccc(C(C)C)cc1`?
ST2 inh: inactive

What do the screens show for `COc1ccc(N2C(=O)CC(Sc3nc4c(cc3C#N)CCCCC4)C2=O)cc1` (centres undefined)?
ST2 inh: inactive

Results for O=S(=O)(NCc1ccc2c(c1)OCO2)c1ccc(Br)s1 ?
ST2 inh: inactive

How did CC(CCc1ccccc1)NC(=O)CSc1nc(-c2ccc3c(c2)OCO3)nc2cc(=O)[nH]n12 (centres undefined) do in these assays?
ST2 inh: inactive

How did CN1CCC(N[C@@H](Cn2ccc(=O)[nH]c2=O)C(=O)O)CC1 do in these assays?
ST2 inh: inactive

What do the screens show for `COc1ccc(CC2(C)OC(c3ccc([N+](=O)[O-])cc3)=NN2C(C)=O)cc1` (centres undefined)?
ST2 inh: 49%*
